Assay outcomes (PubChem)
An excerpt weighted towards active compounds, which were near 5.8% of everything screened.
Luciferase inh: inhibitors of firefly luciferase; Potency, µM (top dose mostly 57.1 µM), without a hit: top-dose activity change, negative = inhibition, most hits filed as inhibitors; 2.2% of 72,000 active; P08659; purified firefly luciferase, luminescence, 8 min; also: % is scaled to controls: 0 for no effect and ±100 for the full control effect; nearly all actives have a fitted effect of over 40% in size
Target sequence (P08659 whole entry, looked up): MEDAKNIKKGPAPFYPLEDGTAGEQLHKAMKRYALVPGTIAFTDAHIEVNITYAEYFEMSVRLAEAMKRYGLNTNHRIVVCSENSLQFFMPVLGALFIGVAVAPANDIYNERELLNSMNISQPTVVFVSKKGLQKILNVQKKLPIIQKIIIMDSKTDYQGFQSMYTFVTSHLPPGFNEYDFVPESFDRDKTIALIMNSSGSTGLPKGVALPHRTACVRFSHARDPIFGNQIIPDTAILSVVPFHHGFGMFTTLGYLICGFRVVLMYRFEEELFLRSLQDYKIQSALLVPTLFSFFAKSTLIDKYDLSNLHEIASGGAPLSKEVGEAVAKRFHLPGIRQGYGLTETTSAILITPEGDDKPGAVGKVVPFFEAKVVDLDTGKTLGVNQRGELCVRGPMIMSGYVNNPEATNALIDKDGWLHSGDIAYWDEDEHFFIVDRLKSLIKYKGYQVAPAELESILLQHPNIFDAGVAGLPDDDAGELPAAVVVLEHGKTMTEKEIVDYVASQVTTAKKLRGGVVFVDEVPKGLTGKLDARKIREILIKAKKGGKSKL
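Substrate buffer containing 10 uM ATP (pH 7.2 imidazole, Mg2+, KCl, detergent, BSA) is dispensed, compound pinned in, then luciferase/luciferin detector mix added. After 8 min at ambient temperature, light output is measured.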
GBA mod: modulators of human glucocerebrosidase; P04062; purified enzyme, resorufin glucoside fluorescence (screen aimed at inhibitors), 20 min; Potency, µM; 1.1% of 48,000 active; AID 360; in the data active = potency below about 15 µM; inconclusive = mostly about 16 µM to 33 µM;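 also: the screen sought inhibitors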
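Normal human glucocerebrosidase (0.2 nM final) was assayed with resorufin β-D-glucopyranoside (30 uM final) in 50mM citric acid/KH2PO4, 10mM sodium taurocholate, 0.01% tween-20, pH 5.9. Compounds were titrated; fluorescence (Ex 548, Em 600) read after 20 min at RT.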
HEK293 cAMP ctrl: parental HEK293 cAMP activation (counter-screen). parental HEK293 CNG cAMP sensor, membrane potential fluorescence. Potency, µM (highest dose often 57.1 µM), inactives show at the top dose activation, most hits filed as activators. 2.5% of 73,000 active. AID 938; also: % of control where 0% means no effect; nearly all actives have a fitted effect of over 55% in size
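Counterscreen for endogenous-receptor signalling: CNG-channel HEK 293 cells report cAMP rise by membrane depolarization. After 60 min dye equilibration with 100 uM RO 20-1724, compounds incubated 30 min before bottom-read fluorescence at 590 nm.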
PK Bst: pyruvate kinase (B. stearothermophilus) modulation; purified pyruvate kinase, luminescence ATP production; ribose 5-phosphate activator present at AC10; Potency, µM; 1.2% of 51,000 active; AID 361; in the data active = potency below about 11 µM; inconclusive = mostly about 12 µM to 25 µM;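 the screen sought inhibitors and activators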;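 also: scaled between full activation by ribose 5 phosphate and full inhibition by luteolin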
TSHR ag: activates the human thyroid stimulating hormone receptor. Potency, µM (top dose mostly 57.1 µM), inactives show top-dose activation, actives largely listed as activators. P16473. AID 926. 0.48% of 73,000 active. HEK293-CNG-TSHR cells (CNG channel as cAMP sensor), membrane potential dye, cAMP; active = well fitted activation curve with a large enough effect in the main read-out, with a control signal flat, not every such curve was filed as active; inconclusive = small, poorly fitted or top-dose-only effect, or a change in a side signal; inactive = no such curve, though single readings can be large or run the other way; % of control where 0% means no effect;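 also: the control signal comes from parental cells without the receptor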
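HEK 293 cells stably expressing TSHR and a cAMP-gated CNG channel; parental CNG-only cells as counterscreen. Cells preloaded 60 min with membrane potential dye plus 100 uM RO 20-1724, then compound 30 min; fluorescence read at 590 nm.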
* hit, by the source's call; i = inactive; ? = inconclusive; · = not tested or not shown; [ ] = remark or other dose. Unless noted, calls follow the shape of the dose curve; as a rule, active = well fitted curve in the direction sought with a large enough effect; inconclusive = small, poorly fitted or top-dose-only effect, or another doubt; inactive = no such curve, though single readings can be large; an effect the other way counts as inactive or inconclusive. Potency is read from the fitted curve at half-maximal effect.

SMILES	Luciferase inh	GBA mod	HEK293 cAMP ctrl	PK Bst	TSHR ag
CS(=O)(=O)c1ccc(Cn2c3c(c4cc(F)cc(F)c42)CCC[C@H]3CC(=O)O)cc1	-6%	·	13%	·	-9%
CCNc1ncc2nc(C)c(=O)n(C[C@H]3CCCO3)c2n1	-3%[11.4 µM]	·	12%	·	-3%
Cc1c(-c2ccccc2)oc2cc(O)ccc2c1=O	-3%[11.4 µM]	·	?	·	?
COc1ccc2nc(C)cc(N3CCOCC3)c2c1	-2%	>77	15%	>57	9%
Cn1c(=O)[nH]c(=O)c2c1nc(SCCN1CCOCC1)n2Cc1ccccc1	2%	9*	5%	>57	4%
CC(C)(C)NC[C@H](O)c1cc(O)cc(O)c1	1%[25.5 µM]	·	16µM*	·	?
CC(C)[C@@H](CC(=O)N[C@@H]1CCCC[C@H]1C(=O)N[C@H](CC(=O)N[C@@H](CCC(=O)O)CC(=O)O)Cc1ccccc1)NC(=O)C[C@H](CO)NC(=O)[C@@H]1CCCC[C@H]1N	·	·	-10%	·	5%
CCCn1c(C)nc2c(N3CCOCC3)nc(C)nc21	·	·	10%	·	2%
Cc1nn(-c2ccccc2)c2sc(C(=O)N3CCc4ccccc4C3)cc12	1%	>77	20µM*	>57	?
O=C(NC1CCCCCCC1)C1=COCCO1	-9%	>77	-2%	>57	-5%
CN(C)S(=O)(=O)c1ccc(S(=O)(=O)N(Cc2ccccn2)Cc2ccco2)cc1	2%	6.7*	4%	>57	9%
O=C(NCCCN1CCOCC1)c1ccc(-n2c(=O)c(=O)[nH]c3ccccc32)cc1	·	·	-16%	·	3%
CCc1nnc(NC(=O)CSc2nnc(-c3ccoc3C)n2-c2ccc(C)cc2)s1	1%	·	22%	>57	16µM*
C[C@@H]1C=C[C@](Cc2ccccc2)(C(=O)NCCCNc2ncc(C(F)(F)F)cc2Cl)N1C(=O)c1ccccc1	·	·	25µM*	·	?
CCOC(=O)c1ccc2ncc(C(=O)OCC)c(NCc3ccco3)c2c1	0%	>77	25µM*	>57	?
O=C(c1cc(-c2ccc(Cl)cc2)on1)N1CCOCC1	13µM*	>77	-4%	·	-6%
O=C(O)CCCC[C@@H]1SC[C@H]2NC(=O)N[C@H]12	2%[11.4 µM]	·	-3%	·	-2%
CC(=NCc1ccco1)c1c(O)n(C2CCCCC2)c(=O)[nH]c1=O	1%	>77	3%	·	5%
O=C1c2ccccc2C(=O)N1Cc1ccc2c(c1)OCO2	0%	>77	?	>57	?
CS(=O)(=O)c1ccc2nc(NC(=O)c3ccco3)sc2c1	4µM*	·	3%	·	-10%
O=C(COC(=O)CCC(=O)c1ccc2c(c1)OCCO2)NCc1ccc2c(c1)OCO2	25µM*	>77	22%	·	7%
COc1cc2cc(C(=O)Nc3ccccc3)c(N)nc2cc1OC	10µM*	>77	10%	i	·
CC(C)c1ccc(Cn2ccc3c4c(N)nc(NC5CC5)nc4ccc32)cc1	1%	·	-55%	·	?
Cc1ccnc(NC(=O)CCC(=O)N(CC(=O)NC(C)(C)C)C2CCCC2)c1	3%	>77	11%	>57	1%
CS(=O)(=O)Nc1cccc(-c2nccc(NCc3ccccc3)n2)c1	1%[2.29 µM]	·	-16%	·	12%
SMILES	Luciferase inh	GBA mod	HEK293 cAMP ctrl	PK Bst	TSHR ag
COc1ccccc1N=c1oc2cc(O)ccc2cc1C(=O)NCC1CCCO1 (stereo not given)	-7%	>77	1.6µM*	2.6*	?
CC1(C)C(=O)C(c2ccccc2)=C2CN3C(=O)N(CCc4ccccc4)C(=O)C3(Cc3ccc(F)cc3)C=C21 (stereo not given)	·	·	21%	·	3%
CCOC(=O)c1c(C)nc(-c2ccccc2)nc1NC(C)=O	-2%	·	13%	·	·
COc1ccccc1-c1nc2s/c(=C\c3cccs3)c(=O)n2n1	?	5.8*	-4%	·	·
CCc1cccc2c3c([nH]c12)[C@](CC)(CC(=O)O)OCC3	-3%	·	?	·	?
CCOC(=O)c1ccc(NC(=O)CSc2nc3c(c(=O)n2CC)SC(C)C3)cc1 (stereo not given)	-1%	·	·	·	·
CN[C@H]1[C@@H](O[C@@H]2[C@H](O[C@@H]3[C@@H](O)[C@@H](O)[C@@H](N=C(N)N)[C@@H](O)[C@@H]3N=C(N)N)O[C@H](C)[C@@]2(O)C=O)O[C@@H](CO)[C@@H](O)[C@H]1O	-9%[25.5 µM]	·	-3%[25.6 µM]	·	-2%[25.6 µM]
CN1CCN(c2ncc3nc(-c4ccc(Cl)cc4)c(=O)n(CCC#N)c3n2)CC1	1%[11.4 µM]	·	?	·	?
COc1ccccc1C(=O)Nc1nc2ccc(S(C)(=O)=O)cc2s1	-17%	·	7%	·	8%
O=C(N/N=C1/C[C@@H](O)[C@@H](O)[C@@H]2[C@@H]3C(=O)N(Cc4ccc5c(c4)OCO5)C(=O)[C@H]3CC[C@H]12)OCc1ccccc1	-1%[11.4 µM]	·	-1%[11.4 µM]	·	-4%[11.4 µM]
CCOC(=O)c1cnn(-c2cc(C)c3ccccc3n2)c1N	0%	12*	?	·	?
Oc1ccc(-c2nc3cnccn3c2Nc2ccc3c(c2)OCCO3)cc1	-1%	·	1%	·	3%
Cc1cccc(N=c2oc3cc(O)ccc3cc2C(N)=O)c1	-15%	·	13%	·	-1%
CCOC(=O)CN(C(=O)Cn1nnc2ccccc21)C(C(=O)NCCOC)c1ccccc1 (stereo not given)	2%	>77	7%	>57	-1%
CN(C)CCNC(=O)c1ccc(-n2c(=O)c(=O)[nH]c3ccccc32)cc1	·	·	-1%	·	-4%
Cn1cccc1C(=O)N1CCC[C@@]2(CCN(C(c3ccccc3)c3ccccc3)C2)C1	0%[11.4 µM]	·	10µM*	·	?
Cc1ccc2[nH]c(=O)c(C(c3nnnn3CC3CCCO3)N3CCc4ccccc4C3)cc2c1 (stereo not given)	4%	>77	6%	>57	13%
c1csc(CCNc2ncnc3sc4c(c23)CCC4)c1	2%	·	20µM*	·	?
COc1ccc(OC)cc1	·	·	-13%	·	-7%
Nc1ncnc2c1ncn2[C@@H]1O[C@@H](CO)[C@H](O)[C@@H]1O	-1%	·	25µM*	·	?
COc1cccc(Cn2c(=O)c(CCc3ccccc3)nc3cnc(OC)nc32)c1	0%[11.4 µM]	·	16µM*	·	?
COC(=O)[C@H](Cc1ccccc1)NC(=O)[C@]1(C)C[C@H]1[C@H](NC(=O)OCc1ccccc1)c1ccccc1	·	·	5µM*	·	?
C=CCOC(=O)C(C(C)=O)C(NC(=O)OC)c1ccc(F)cc1 (stereo not given)	·	·	9%[11.4 µM]	·	2%[11.4 µM]
CCOC(=O)C(NC(=O)c1ccc(OC)cc1)(OCC1(CC)COC1)C(F)(F)F (stereo not given)	3%	>77	22%	>57	7.9µM*
CCc1c2c(nc3c(C(C)C)cccc13)-c1cccc(=O)n1C2	·	·	25µM*	·	?
SMILES	Luciferase inh	GBA mod	HEK293 cAMP ctrl	PK Bst	TSHR ag
COCCn1c(=O)c(-c2cccs2)nc2cnc(Oc3ccc(OC)cc3)nc21	0%[11.4 µM]	·	10%	·	4%
CC(Oc1ccc(O)cc1)(P(=O)(O)O)P(=O)(O)O	0%	·	8%	·	-1%
O=C(O)CSc1nc(-c2ccccc2)nc2c1oc1ccccc12	-2%	>77	5%	?	6%
CC1CCCCN1CCNc1nc(=S)[nH]c2ccccc12 (stereo not given)	-2%	·	10%	>57	12%
CC1CCc2c(sc3nc(SCC(=O)NCc4ccco4)nc(N)c23)C1 (stereo not given)	13µM*	>77	13%	i	·
CC1(C)Oc2ccc(NC(=O)C3COc4ccccc4O3)cc2O1 (stereo not given)	13µM*	>77	21%	?	11%
O=C(Nc1c2c(nn1-c1ccc(F)cc1)CS(=O)(=O)C2)C12CC3CC(CC(C3)C1)C2	-1%	>77	16µM*	>57	?
